Results: PubChem BioAssay (NCATS)
Inconclusive results are not listed. Activity calls are given as the source filed them. Unless noted, the call rests on the fitted dose curve; in most records, active means well fitted curve in either direction with a large enough effect (not every such curve was filed as active); inconclusive means small, poorly fitted or top-dose-only effect, or another doubt; inactive means flat fitted curve, though single readings scatter.

Legend:
[1] = target: Lysosomal acid glucosylceramidase (Homo sapiens) (UniProt P04062); test: Glucocerebrosidase-p2 (AID 348; in the data active means potency below about 10 µM; further: potency means the concentration at half of the fitted maximal effect); conditions: purified GBA, blue fluorogenic substrate, 40 min
Summary of the method: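 Normal human glucocerebrosidase (0.2 nM) with blue fluorogenic substrate (80 uM final) in citrate/phosphate pH 5.9 with 10mM sodium taurocholate, 0.01% tween-20; 40 min RT, NaOH/glycine stop; fluorescence Ex 365/Em 440; AC50 from a titration from 0.6 nM upwards.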

[2] = AP1 Signaling Pathway (AID 357); conditions: ME-180 AP-1-bla reporter, EGF-induced, beta-lactamase ratio, 5 h; at 7.69 µM (top of the series) unless noted;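 further: ME-180 reporter cells stimulated with EGF at its EC50 level; on the % scale 0 is the no-effect control and ±100 the full control effect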
Summary of the method: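 First, ME-180 AP-1-bla cells were cultured overnight at 37 °C in low-serum Opti-MEM. Next, titrated compounds with EC50 EGF were incubated 5 hours. Finally, CCF4 was added for 2.5 hours and the 460/530 nm ratio recorded.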

[3] = target: Cytochrome P450 1A2 (Homo sapiens) (UniProt P05177); test: p450-cyp1a2 (AID 410; calls by dose curve; further: potency means the concentration at half of the fitted maximal effect;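 on activity change, negative = inhibition: -100% = full effect of reference inhibitor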); conditions: recombinant CYP1A2, luciferin-ME demethylation, luminescence; series mostly up to 11.4 µM
Summary of the method: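 Read-out is luminescence from luciferin produced by CYP1A2 demethylation of Luciferin-ME (100uM, at Km). Detection reagent stopped the 60 min NADPH-dependent reaction; signals were normalized to 57 uM furafylline.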

[4] = Stat Signaling Pathway (AID 446); conditions: ME-180 (cervical carcinoma) SIE beta-lactamase reporter, IL-6 stimulated, 5 h; at 7.69 µM (top of the series) unless noted;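 further: ME-180 cervical cancer cells given 40 pM IL-6 alongside compound; SIE-controlled beta-lactamase reporter measured as 460/530 nm FRET emission ratio; on the % scale 0 is the no-effect control and ±100 the full control effect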
Summary of the method: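 Emission at 460 and 530 nm (excitation 405 nm) reports SIE-controlled beta-lactamase in ME-180 cells. Cells received compound with 40 pM IL-6 for 5 hrs at 37 C; data scaled between 300 pM IL-6 and 125 nM JAK-inhibitor controls.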

[5] = target: Glucocorticoid receptor (Homo sapiens) (UniProt P04150); test: GR-GFP Redistribution (AID 450;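 active means compounds whose dose series gives a full or clear partial fitted curve of increased nuclear translocation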; further: potency means the concentration at half of the fitted maximal effect); conditions: U2OS GR-GFP nuclear translocation, laser cytometry, 2 h
[6] = target: Glucocorticoid receptor (Homo sapiens) (UniProt P04150); test: GR-EFC Redistribution (AID 451; calls by dose curve; further: potency means the concentration at half of the fitted maximal effect); conditions: CHO-K1 GR-EFC translocation, beta-gal luminescence, 2 h
Summary of the method: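 Translocation of GR-ED fusion to nuclear EA restores b-gal, read by luminescence after 1 h room-temperature detection. Engineered CHO-K1 biosensor cells, 1,000/well, exposed 2 h at 37 C to titrations up to 46 uM final.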

[7] = target: Mitogen-activated protein kinase 10 (Mus musculus) (UniProt Q61831); test: JNK3 AlphaScreen Assay (AID 530); conditions: JNK3 lysate, c-Jun phosphorylation; series mostly up to 11.4 µM;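 further: kinase came from lysate of stimulated human HepG2 cells; signal reports phosphorylation of biotinylated GST-cJun 1-79 at Ser73 with 10 µM ATP; on the % scale 0 is the no-effect control and ±100 the full control effect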
Summary of the method: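 Kinase buffer: 20 mM Tris-HCl pH 7.6, 10 mM MgCl2, 1 mM DTT, 0.1 mM Na3VO4, 0.01% Tween-20; ATP 10 uM. Substrate biotin-GST-cJun(1-79), enzyme from activated HepG2 lysates. Detection by Ser73 phospho-antibody AlphaScreen.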

[8] = target: 3',5'-cyclic-AMP phosphodiesterase 4B (Homo sapiens) (UniProt Q07343); test: qHTS Assay for Inhibitors of PDE-IV (AID 607; active means well fitted activation curve with a large enough effect in the main read-out, with a control signal flat, not every such curve was filed as active; further: % of control where 0% means no effect); conditions: HEK293 ACTOne CNG channel cells, membrane potential fluorescence; series mostly up to 22.9 µM
Summary of the method: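 The readout is membrane depolarisation from a cAMP-sensing CNG channel, detected with a potential dye at ex 535/em 590. Cells were HEK293-derived (endogenous PDE-IV) at 1000 cells/well, titrated up to 22.9 uM final.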

[9] = target: Cytochrome P450 2C9 (Homo sapiens) (UniProt P11712); test: qHTS Assay for Inhibitors and Substrates of Cytochrome P450 2C9 (AID 883; active means well fitted curve in the direction sought with a large enough effect; an effect the other way counts as inactive or inconclusive; further: nearly all actives have a fitted effect of over 60% in size; further: potency means the concentration at half of the fitted maximal effect; on activity change, negative = inhibition: on the % scale 0 is the no-effect control and ±100 the full control effect); conditions: recombinant CYP2C9, luciferin-H luminescence, 60 min; series mostly up to 11.4 µM
Summary of the method: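 Turnover of Luciferin-H (100uM, KM) by 10nM human CYP2C9 was measured over 60 min at 37C with NADPH regeneration; inhibitors and some substrates reduce luminescence. Data normalized to sulphaphenazole 57uM.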

[10] = target: Cytochrome P450 3A4 (Homo sapiens) (UniProt P08684); test: qHTS Assay for Activators of Cytochrome P450 3A4 (AID 885; active means well fitted curve in the direction sought with a large enough effect; an effect the other way counts as inactive or inconclusive; further: nearly all actives have a fitted effect of over 65% in size); conditions: recombinant CYP3A4, Luciferin-PPXE luminescence, 60 min; series mostly up to 11.4 µM
Summary of the method: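 Activators are scored by enhanced luminescence from CYP3A4 conversion of luciferin-PPXE (25uM, equal to KM) to luciferin, after 60 min at RT with an NADPH-regenerating system.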

[11] = target: Cytochrome P450 2C19 (Homo sapiens) (UniProt P33261); test: qHTS Assay for Inhibitors and Substrates of Cytochrome P450 2C19 (AID 899; active means well fitted curve in the direction sought with a large enough effect; an effect the other way counts as inactive or inconclusive; further: nearly all actives have a fitted effect of over 60% in size; further: potency means the concentration at half of the fitted maximal effect); conditions: recombinant CYP2C19, luciferin-H EGE luminescence; series mostly up to 11.4 µM
Summary of the method: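 Reactions contain 5nM enzyme, 10uM Luciferin-H EGE (KM) and 50mM KPO4; compound preincubates 10 min at 37C, NADPH regeneration starts turnover for 60 min. Luminescence after detection reagent gives activity.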

[12] = target: Cytochrome P450 2D6 (Homo sapiens) (UniProt P10635); test: qHTS Assay for Inhibitors and Substrates of Cytochrome P450 2D6 (AID 891; active means well fitted curve in the direction sought with a large enough effect; an effect the other way counts as inactive or inconclusive; further: potency means the concentration at half of the fitted maximal effect; nearly all actives have a fitted effect of over 60% in size); conditions: recombinant CYP2D6, luciferin-ME EGE luminescence; series mostly up to 11.4 µM
Summary of the method: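 Luminescent read-out of luciferin formed by 5 nM human CYP2D6 demethylating 30 uM Luciferin-ME EGE (Km level) over 60 min at room temperature after NADPH regeneration addition. Data normalized to full inhibition by 1.43 uM quinidine.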

Sequence of Lysosomal acid glucosylceramidase (Homo sapiens) (P04062 whole entry, looked up): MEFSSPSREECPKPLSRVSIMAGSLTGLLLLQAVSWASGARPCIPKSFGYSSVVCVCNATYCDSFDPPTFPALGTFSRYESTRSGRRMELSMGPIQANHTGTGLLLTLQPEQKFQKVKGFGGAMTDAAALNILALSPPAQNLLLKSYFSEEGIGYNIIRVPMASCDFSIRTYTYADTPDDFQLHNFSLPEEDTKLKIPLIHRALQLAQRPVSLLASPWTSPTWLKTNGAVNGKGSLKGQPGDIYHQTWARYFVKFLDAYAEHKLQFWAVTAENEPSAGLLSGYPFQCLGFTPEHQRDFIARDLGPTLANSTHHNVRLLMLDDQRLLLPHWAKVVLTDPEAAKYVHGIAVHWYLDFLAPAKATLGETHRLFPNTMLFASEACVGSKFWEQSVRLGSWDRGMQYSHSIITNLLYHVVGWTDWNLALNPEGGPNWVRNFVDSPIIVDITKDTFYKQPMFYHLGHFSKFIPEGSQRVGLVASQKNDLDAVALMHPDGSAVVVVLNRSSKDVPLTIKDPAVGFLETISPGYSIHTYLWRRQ
Sequence of Glucocorticoid receptor (Homo sapiens) (P04150 whole entry, looked up, the tested form may be a part): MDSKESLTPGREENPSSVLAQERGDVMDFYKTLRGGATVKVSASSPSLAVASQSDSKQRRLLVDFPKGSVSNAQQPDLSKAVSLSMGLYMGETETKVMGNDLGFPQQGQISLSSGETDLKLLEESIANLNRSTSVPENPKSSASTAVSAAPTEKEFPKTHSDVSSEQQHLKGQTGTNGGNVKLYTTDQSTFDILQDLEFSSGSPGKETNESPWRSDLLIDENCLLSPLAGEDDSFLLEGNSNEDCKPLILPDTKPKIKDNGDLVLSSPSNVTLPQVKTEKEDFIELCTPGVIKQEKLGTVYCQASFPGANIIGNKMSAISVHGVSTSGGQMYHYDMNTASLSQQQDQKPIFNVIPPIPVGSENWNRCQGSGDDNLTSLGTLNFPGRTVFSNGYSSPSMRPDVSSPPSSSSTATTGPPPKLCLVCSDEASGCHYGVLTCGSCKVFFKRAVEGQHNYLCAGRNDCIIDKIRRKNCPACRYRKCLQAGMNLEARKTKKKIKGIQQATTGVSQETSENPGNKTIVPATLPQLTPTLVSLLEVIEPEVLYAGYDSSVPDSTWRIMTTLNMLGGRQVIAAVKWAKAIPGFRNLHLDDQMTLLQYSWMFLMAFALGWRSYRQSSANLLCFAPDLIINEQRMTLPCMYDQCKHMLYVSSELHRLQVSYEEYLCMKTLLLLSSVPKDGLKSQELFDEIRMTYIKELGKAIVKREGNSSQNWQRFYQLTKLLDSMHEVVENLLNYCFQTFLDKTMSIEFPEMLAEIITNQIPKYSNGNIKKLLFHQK
Sequence of Cytochrome P450 2C19 (Homo sapiens) (P33261 whole entry, looked up): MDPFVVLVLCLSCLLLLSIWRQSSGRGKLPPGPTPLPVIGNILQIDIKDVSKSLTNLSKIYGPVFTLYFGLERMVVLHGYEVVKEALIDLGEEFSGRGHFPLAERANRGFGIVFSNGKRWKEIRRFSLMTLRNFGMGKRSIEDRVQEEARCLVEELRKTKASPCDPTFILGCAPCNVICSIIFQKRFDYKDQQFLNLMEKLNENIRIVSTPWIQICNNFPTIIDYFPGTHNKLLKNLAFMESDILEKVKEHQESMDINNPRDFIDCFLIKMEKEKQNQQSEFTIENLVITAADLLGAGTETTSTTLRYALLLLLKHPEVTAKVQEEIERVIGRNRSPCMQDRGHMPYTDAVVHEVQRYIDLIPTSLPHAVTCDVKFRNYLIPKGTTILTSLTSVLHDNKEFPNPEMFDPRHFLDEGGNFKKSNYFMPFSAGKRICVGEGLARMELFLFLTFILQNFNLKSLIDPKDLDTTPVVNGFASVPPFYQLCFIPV
Sequence of Cytochrome P450 1A2 (Homo sapiens) (P05177 whole entry, looked up): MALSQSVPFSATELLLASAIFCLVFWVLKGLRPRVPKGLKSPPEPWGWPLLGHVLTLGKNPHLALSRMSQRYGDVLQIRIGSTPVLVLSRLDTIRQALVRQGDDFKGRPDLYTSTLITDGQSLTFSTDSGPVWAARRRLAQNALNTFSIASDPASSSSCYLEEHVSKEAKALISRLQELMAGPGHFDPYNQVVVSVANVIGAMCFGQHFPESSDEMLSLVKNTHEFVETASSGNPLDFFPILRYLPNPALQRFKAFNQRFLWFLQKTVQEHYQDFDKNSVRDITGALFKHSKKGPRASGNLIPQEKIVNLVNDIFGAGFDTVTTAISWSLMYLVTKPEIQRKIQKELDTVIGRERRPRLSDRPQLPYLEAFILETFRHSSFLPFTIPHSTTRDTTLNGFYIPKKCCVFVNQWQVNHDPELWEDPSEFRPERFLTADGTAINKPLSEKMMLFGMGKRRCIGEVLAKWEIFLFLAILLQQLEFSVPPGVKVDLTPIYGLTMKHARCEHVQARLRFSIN
Sequence of Cytochrome P450 2C9 (Homo sapiens) (P11712 whole entry, looked up): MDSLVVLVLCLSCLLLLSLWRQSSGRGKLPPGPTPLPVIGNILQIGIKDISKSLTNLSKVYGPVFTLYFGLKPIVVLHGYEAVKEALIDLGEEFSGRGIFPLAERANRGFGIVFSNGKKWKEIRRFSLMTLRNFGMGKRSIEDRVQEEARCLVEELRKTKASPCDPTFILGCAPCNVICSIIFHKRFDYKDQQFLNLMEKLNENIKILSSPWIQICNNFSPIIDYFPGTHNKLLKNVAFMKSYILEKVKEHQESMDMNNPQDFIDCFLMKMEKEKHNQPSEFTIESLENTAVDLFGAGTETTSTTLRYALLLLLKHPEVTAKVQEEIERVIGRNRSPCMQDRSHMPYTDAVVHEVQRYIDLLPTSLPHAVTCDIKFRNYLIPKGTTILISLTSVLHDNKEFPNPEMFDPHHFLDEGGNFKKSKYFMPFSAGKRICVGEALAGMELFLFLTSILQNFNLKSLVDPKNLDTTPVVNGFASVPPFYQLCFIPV
Sequence of 3',5'-cyclic-AMP phosphodiesterase 4B (Homo sapiens) (Q07343 whole entry, looked up): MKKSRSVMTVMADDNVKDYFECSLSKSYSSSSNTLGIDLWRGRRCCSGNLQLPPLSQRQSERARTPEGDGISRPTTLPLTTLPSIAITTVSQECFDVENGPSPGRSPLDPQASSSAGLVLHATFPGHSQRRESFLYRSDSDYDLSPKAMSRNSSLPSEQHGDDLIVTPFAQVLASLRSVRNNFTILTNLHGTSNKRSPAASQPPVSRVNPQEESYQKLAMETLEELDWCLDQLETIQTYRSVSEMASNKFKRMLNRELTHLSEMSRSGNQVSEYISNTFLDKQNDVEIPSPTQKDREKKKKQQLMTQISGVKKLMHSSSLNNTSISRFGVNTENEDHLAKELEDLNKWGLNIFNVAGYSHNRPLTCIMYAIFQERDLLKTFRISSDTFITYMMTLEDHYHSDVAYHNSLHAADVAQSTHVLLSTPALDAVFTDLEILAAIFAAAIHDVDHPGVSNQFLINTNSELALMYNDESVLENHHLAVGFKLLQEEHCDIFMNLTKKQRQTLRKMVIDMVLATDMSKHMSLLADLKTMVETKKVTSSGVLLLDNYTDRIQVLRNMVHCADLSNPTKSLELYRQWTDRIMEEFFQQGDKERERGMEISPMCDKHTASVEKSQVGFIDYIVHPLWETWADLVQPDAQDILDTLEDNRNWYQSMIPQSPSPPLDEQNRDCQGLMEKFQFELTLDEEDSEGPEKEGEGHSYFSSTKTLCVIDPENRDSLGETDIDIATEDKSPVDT
Sequence of Cytochrome P450 3A4 (Homo sapiens) (P08684 whole entry, looked up): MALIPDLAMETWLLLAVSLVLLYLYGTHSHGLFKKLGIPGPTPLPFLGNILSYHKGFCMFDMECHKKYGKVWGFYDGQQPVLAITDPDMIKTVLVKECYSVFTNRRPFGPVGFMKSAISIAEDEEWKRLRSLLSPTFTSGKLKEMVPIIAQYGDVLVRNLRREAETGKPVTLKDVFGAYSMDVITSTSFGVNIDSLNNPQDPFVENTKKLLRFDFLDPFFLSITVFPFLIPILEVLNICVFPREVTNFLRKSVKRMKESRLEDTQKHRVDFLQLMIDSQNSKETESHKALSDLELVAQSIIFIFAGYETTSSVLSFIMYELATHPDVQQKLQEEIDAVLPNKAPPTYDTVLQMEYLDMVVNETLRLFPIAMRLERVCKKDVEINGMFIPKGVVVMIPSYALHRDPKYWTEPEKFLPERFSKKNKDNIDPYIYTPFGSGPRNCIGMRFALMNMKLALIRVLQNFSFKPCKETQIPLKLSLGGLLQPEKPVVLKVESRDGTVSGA
Sequence of Cytochrome P450 2D6 (Homo sapiens) (P10635 whole entry, looked up): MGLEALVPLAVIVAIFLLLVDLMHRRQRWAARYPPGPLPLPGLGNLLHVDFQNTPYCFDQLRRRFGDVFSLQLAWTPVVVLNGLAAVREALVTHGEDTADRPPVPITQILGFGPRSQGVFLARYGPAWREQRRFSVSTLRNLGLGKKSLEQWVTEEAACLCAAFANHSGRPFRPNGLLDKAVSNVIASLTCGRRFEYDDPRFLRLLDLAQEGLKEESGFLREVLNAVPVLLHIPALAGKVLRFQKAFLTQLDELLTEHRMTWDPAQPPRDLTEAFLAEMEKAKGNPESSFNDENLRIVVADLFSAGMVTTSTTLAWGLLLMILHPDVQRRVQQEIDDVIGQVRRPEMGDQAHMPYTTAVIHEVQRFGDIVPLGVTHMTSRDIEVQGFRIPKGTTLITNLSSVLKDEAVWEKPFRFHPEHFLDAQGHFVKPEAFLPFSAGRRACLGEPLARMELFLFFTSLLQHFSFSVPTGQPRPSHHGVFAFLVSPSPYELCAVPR

Oc1c(CN2CCN(c3ccccc3)CC2)cc(Br)c2cccnc12
inactive: Potency [1] > 11.4 µM | activity change, negative = inhibition [2] 3.27% | activity, negative = inhibition [4] -0.132% | Potency [5] > 46 µM | Potency [6] > 9.22 µM | Potency [7] | Potency [8]
active: Potency [3] 1.26 µM

N=C1CCC[C@@H]1C(=S)SCCC(N)=O
inactive: Potency [1] > 11.4 µM | activity change, negative = inhibition [2] -7.71% | activity, negative = inhibition [4] -12.4% | Potency [5] > 46 µM | Potency [6] > 9.22 µM | Potency [7] | Potency [8]
active: Potency [3] 3.16 µM

CCN(CC)CC[n+]1ccc2c(C)c3[nH]c4ccccc4c3c(C)c2c1
active: Potency [3] 2.51 µM
inactive: Potency [1] > 11.4 µM | activity change, negative = inhibition [2] -22.3% | activity, negative = inhibition [4] 29.6% | Potency [5] > 46 µM | Potency [6] > 9.22 µM | Potency [7] | Potency [8]

C[C@]1(O)CC[C@H]2[C@H]3CC=C4N5CCN=C5CC[C@@]4(C)[C@H]3CC[C@@]21C
inactive: Potency [1] > 11.4 µM | activity change, negative = inhibition [2] -0.00324% | activity change, negative = inhibition [3] -12.8% [at 2.29 µM] | activity, negative = inhibition [4] -6.8% | Potency [5] > 46 µM | Potency [6] > 9.22 µM | Potency [7] | Potency [8]

O=C(Nc1cccc2cccnc12)[C@@H]1[C@@H](C(=O)O)[C@H]2CC[C@@H]1O2
inactive: Potency [1] > 11.4 µM | activity change, negative = inhibition [2] 6.33% | Potency [3] | activity, negative = inhibition [4] -11% | Potency [5] > 46 µM | Potency [6] > 9.22 µM | Potency [7] | Potency [8]

Cc1c2cccc(Sc3ccccc3)c2c2c3c(cccc13)[S+](c1ccccc1)C2 (centres undefined)
inactive: Potency [1] > 11.4 µM | activity change, negative = inhibition [2] -7.04% | activity change, negative = inhibition [3] -17.3% [at 2.29 µM] | activity, negative = inhibition [4] 2.31% | Potency [5] > 46 µM | Potency [6] > 9.22 µM | Potency [7] | Potency [8] | Potency [10]
active: Potency [9] 2.51 µM | Potency [11] 0.0631 µM

Cc1ccc(C)c(/C(=N\N=C(N)N)C2CC2)c1
inactive: Potency [1] > 11.4 µM | activity change, negative = inhibition [2] -1.56% | activity change, negative = inhibition [3] 1.1% [at 2.29 µM] | activity, negative = inhibition [4] 4.46% | Potency [5] > 46 µM | Potency [6] > 9.22 µM | Potency [7] | Potency [8]

Oc1ccc(Cc2nccc3cc(O)c(O)cc23)cc1O
inactive: Potency [1] > 11.4 µM | activity change, negative = inhibition [2] -6.37% | activity, negative = inhibition [4] -2.43% | Potency [5] > 46 µM | Potency [6] > 9.22 µM | Potency [7] | Potency [8] | Potency [9]
active: Potency [3] 5.01 µM | Potency [12] 1.26 µM

Cc1cc(Cc2cc(C)cc(C(C)(C)C)c2O)c(O)c(Cc2cc(C)cc(C(C)(C)C)c2O)c1
inactive: Potency [1] > 11.4 µM | activity change, negative = inhibition [2] -27.2% | activity change, negative = inhibition [3] -15.6% [at 2.29 µM] | activity, negative = inhibition [4] 6.72% | Potency [5] > 46 µM | Potency [6] > 9.22 µM | Potency [7] | Potency [8]
active: Potency [9] 3.16 µM | Potency [11] 3.16 µM

Cc1[nH]n(-c2ccc(S(=O)(=O)O)cc2)c(=O)c1N=Nc1ccccc1
inactive: Potency [1] > 11.4 µM | activity change, negative = inhibition [2] -16.3% | Potency [3] | activity, negative = inhibition [4] -16.2% | Potency [5] > 46 µM | Potency [6] > 9.22 µM | Potency [7] | Potency [8] | Potency [11]

Cc1ccc(N[C@H](c2ccccc2)c2ccc3cccnc3c2O)cc1
inactive: Potency [1] > 11.4 µM | activity change, negative = inhibition [2] -6.67% | activity change, negative = inhibition [3] -24.5% [at 2.29 µM] | activity, negative = inhibition [4] 3.71% | Potency [5] > 46 µM | Potency [6] > 9.22 µM | Potency [7] | Potency [8] | Potency [10]

CN1CCN(CC(=O)N2c3ccccc3Sc3cc4ccccc4cc32)CC1
inactive: Potency [1] > 11.4 µM | activity change, negative = inhibition [2] 12.2% | activity change, negative = inhibition [3] -21.6% [at 2.29 µM] | activity, negative = inhibition [4] -5.37% | Potency [5] > 46 µM | Potency [6] > 9.22 µM | Potency [7] | Potency [8] | Potency [10]

N[C@@H](CC1=CS(=O)(=O)c2ccc(Cl)cc21)C(=O)O
inactive: Potency [1] > 11.4 µM | activity change, negative = inhibition [2] -5.74% | activity, negative = inhibition [4] -1.77% | Potency [5] > 46 µM | Potency [6] > 9.22 µM | Potency [7] | Potency [8] | Potency [10]
active: Potency [3] 0.398 µM

CC1(C)N=C(N)N=C(N)N1CCCCc1ccccc1
inactive: Potency [1] > 11.4 µM | activity change, negative = inhibition [2] 7.1% | activity change, negative = inhibition [3] -4.3% [at 2.29 µM] | activity, negative = inhibition [4] 0.495% | Potency [5] > 46 µM | Potency [6] > 9.22 µM | Potency [7] | Potency [8]
active: Potency [12] 3.16 µM
